Assay results reported in PubChem BioAssay (Tox21).
Inconclusive results are not listed. Values without a mark were called inactive. The source made the active and inactive calls. Calls come from the whole dose curve; as a rule, active = well fitted cell-killing curve with a large enough effect in the repeat runs; inconclusive = weak or mixed curves, or effect the other way; inactive = flat fitted curve, though single readings scatter.

Experiment: Nuclear factor erythroid 2-related factor 2/antioxidant responsive element (Nrf2/ARE) small molecule agonists: qHTS cell viability counter screen in human keratinocytes (AID 1919968); note: nearly all actives have a fitted effect of over 55% in size
Conditions: KeratinoSens HaCaT ARE cells viability, CellTiter-Fluor, 24 h; series mostly up to 92.4 µM; activity change, negative = cytotoxicity: at the top concentration
Summary of the method: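 Viability counter-screen: KeratinoSens reporter cells, DMSO-delivered compounds, 23 h at 37 C, CellTiter-Fluor fluorescence.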
% is set by controls: 0 for no effect and ±100 for the full control effect; potency is the fitted concentration of half-maximal effect.

Point of comparison: `COc1cccc(OC)c1C(=O)N[C@@H]1C(=O)N2[C@@H]1SC(C)(C)[C@@H]2C(=O)O`, “activity change, negative = cytotoxicity” value 0.548% [at 42.5 µM]. Against it:
- CC(C)COC(=O)c1ccc(N)cc1 — higher, 0.983% [at 42.5 µM]
- CCCc1cc(C(N)=S)ccn1 — higher, 14.8% [at 42.5 µM]
- CCO/C([O-])=N/c1c[n+](N2CCOCC2)no1 — higher, 18.4% [at 42.5 µM]
- NS(=O)(=O)c1ccc(NC(=O)CCC(=O)O)cc1 — higher, 4.41% [at 42.5 µM]
- N=C(N)c1ccc2cc(OC(=O)c3ccc(N=C(N)N)cc3)ccc2c1 — lower, -4.74% [at 42.5 µM]
- CC(=O)N(c1onc(C)c1C)S(=O)(=O)c1ccc(N)cc1 — lower, 0.329% [at 42.5 µM]
- NCCC(O)(P(=O)(O)O)P(=O)(O)O — higher, 2.88% [at 42.5 µM]

For `CCCCCCCCCCCCCCO`, the Potency was “inactive”.
For `COc1ccc(C(=O)CC(=O)c2ccc(C(C)(C)C)cc2)cc1`, the Potency was “inactive”.
With `IC(I)I` the Potency was “inactive”.
In the case of `CC[C@H]1CN2CCc3cc(OC)c(OC)cc3[C@@H]2C[C@@H]1C[C@H]1NCCc2cc(OC)c(OC)cc21`, the Potency was 274 nM (active).
For `O=P(OC(CCl)CCl)(OC(CCl)CCl)OC(CCl)CCl`, the Potency was “inactive”.
With `c1ccc2c(c1)CCc1ccccc1N2` the Potency was “inactive”.

Point of comparison: `O=C(c1ccc(Cl)cc1)c1ccc(Cl)cc1`, “activity change, negative = cytotoxicity” value 2.17%. Against it:
- O=C(O)c1ccco1 — lower, -6.36%
- CSc1cnccn1 — higher, 2.55%
- CCCCCCCOC(C)=O — higher, 4.32%
- CCc1cnc(C(=O)O)c(C(=O)O)c1 — lower, -0.264%
- CCO[Si](OCC)(OCC)c1ccccc1 — lower, 2.02%
- CCC1COC(=O)O1 (centres undefined) — lower, 0.743%
- CC(C)(C)c1ccc(CCC=O)cc1 — higher, 4.89%
- FC(F)(F)c1cccc(Cl)c1 — lower, -0.0442%
- Nc1ccc(NCCO)c([N+](=O)[O-])c1 — lower, -21.7%
- Cc1cccc(Cl)c1 — lower, -0.804%
- CC1=CCC(C(C)C)=CC1 — higher, 3.85%
- CC1(C)C(C=C(Cl)Cl)C1C(=O)OCc1cccc(Oc2ccccc2)c1 (centres undefined) — higher, 19.8%
- CCCOCCOCCOCCO — lower, -9.28%
- O=[N+]([O-])c1ccc(F)cc1F — lower, 0.298%
- OC[C@H]1O[C@@H](O[C@H]2[C@H](O)[C@@H](O)[C@H](O)O[C@@H]2CO)[C@H](O)[C@@H](O)[C@H]1O — lower, 0.474%
- c1ccc2c(c1)CCC2 — lower, 0.418%
- CO[Si](OC)(OC)c1ccccc1 — higher, 8.54%
- CC(C)c1cccc(O)c1 — higher, 3.87%
- CC(C)CC=O — higher, 2.64%
- CC/C=C\CC1=C(C)CCC1=O — lower, 1.35%
- CCCCOC(=O)C(C)OC(=O)CCC (centres undefined) — lower, 1.99%
- CCCC=O — lower, -4.78%

In the case of `CN(C)c1ccc(/C=C/c2ccc([N+](=O)[O-])cc2)cc1`, the activity change, negative = cytotoxicity was 0.836% [at 8.39 µM].

For `CCC(C)S` (centres undefined), the activity change, negative = cytotoxicity was -0.322% [at 3.27 µM].
